For part of these data: Potency and affinity values are given separately. Calls of active or inactive are those of the source.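 How the source made its calls, unless noted: active means earlier screen potentiator hit that boosts the TRPC4 ion channel at some dose, with a dose response; inactive means no potentiation, no dose response, or not a prior hit.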
How the values were obtained:
[1] = system: TRPC4 beta (transient receptor potential cation channel C4), mouse; assay: TRPC4 cation channel opening, retest – cell-based, Fluo4 calcium, HEK293 TRPC4beta/mu-opioid, duplicates, 10 µM, confirmation (AID 2426;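 active means fluorescence ratio normalized to control raised more than 50% in primary screen plus both repeat runs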); conditions: Fluo4 calcium fluorescence, at 10 µM; hits give high values
[2] = system: transient receptor potential cation channel C4 beta (TRPC4), mouse; assay: TRPC4 cation channel opening, second retest – cell-based, second round, Fluo4, HEK293 TRPC4beta/mu-opioid, 1 µM, confirmation (AID 2461;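 active means primary screen active and over 50% activation in each of two duplicate runs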); conditions: Fluo4 calcium fluorescence, at 1 µM; hits give high values
[3] = system: TRPC4 (transient receptor potential cation channel C4 beta), mouse; assay: potentiation of DAMGO EC20 TRPC4 response – cell-based, second round, Fluo-4, HEK293 TRPC4beta/mu-opioid, 1 µM, confirmation (AID 2554;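 active means primary screen hit whose fluorescence ratio, in both repeats, exceeds the weak agonist control mean by 3 SD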); conditions: DAMGO EC20, Fluo-4 calcium flux, at 1 µM; hits give high values
[4] = system: TRPC4 beta (transient receptor potential cation channel C4), mouse; assay: potentiation of DAMGO EC20 TRPC4 response – cell-based, Fluo-4, HEK293 TRPC4beta/mu-opioid, confirmation (AID 2555;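 active means primary screen hit whose calcium fluorescence ratio, in both repeats, exceeds the weak agonist control mean by 3 SD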); conditions: DAMGO EC20, Fluo-4 calcium flux, at 10 µM; hits give high values
[5] = target: Short transient receptor potential channel 4 (Mus musculus) (UniProt Q9QUQ5); assay: blockers of DAMGO-evoked TRPC4 calcium flux – cell-based, Fluo4, HEK293 TRPC4beta/mu-opioid, confirmation (AID 2636;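 active means calcium signal cut by more than 3 SD below the full-agonist control yet still positive, in both repeats and the earlier primary screen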); conditions: at 10 µM; hits give high values
[6] = target: Short transient receptor potential channel 4 (Mus musculus) (UniProt Q9QUQ5); assay: blockers of DAMGO-evoked TRPC4 calcium flux – cell-based, second round, Fluo4, HEK293 TRPC4beta/mu-opioid, 1 µM, confirmation (AID 2637;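 active means calcium signal ratio cut to more than 3 SD under the fully stimulated control mean yet still positive, in both repeats and the primary screen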;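 on inhibition: percent of integrated ratio relative to wells lacking test compound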); conditions: at 1 µM; hits give high values
[7] = target: Short transient receptor potential channel 4 (Mus musculus) (UniProt Q9QUQ5); assay: calcium entry via TRPC4 opening agents – cell-based, HEK293 TRPC4/mu-opioid, Fluo-4 calcium, dose response (AID 434937;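 active means primary screen activator hit with a dose response curve and TRPC4 channel activation at any tested dose; inactive means no activation, no dose response, or not a primary hit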)
[8] = target: Short transient receptor potential channel 4 (Mus musculus) (UniProt Q9QUQ5); assay: potentiation of DAMGO-evoked TRPC4 calcium signal – cell-based, HEK293 TRPC4/mu-opioid, Fluo-4 calcium, EC20 DAMGO, dose response (AID 434941);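 further: calcium entry triggered by an EC20 dose of DAMGO at the co-expressed mu-opioid receptor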
[9] = target: Short transient receptor potential channel 6 (Mus musculus) (UniProt Q61143); assay: TRPC6 blockade by TRPC4 inhibitor hits – cell-based, HEK293, membrane potential dye, duplicate, selectivity assay for TRPC4 inhibitor project, confirmation (AID 434948;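 active means active in primary screen and both duplicates, each dropping signal beyond three positive-control SD with fluorescence still positive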); conditions: HEK293 TRPC6, membrane potential dye fluorescence, at 10 µM, stimulated with maximal-effect acetylcholine; hits give high values
[10] = target: Short transient receptor potential channel 6 (Mus musculus) (UniProt Q61143); assay: TRPC6 opening by TRPC4 activator hits – cell-based, HEK293, membrane potential dye, duplicate, selectivity assay for TRPC4 activator project, confirmation (AID 434950;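 active means membrane potential signal rise above negative control mean plus 3 SD in both duplicates, also active in the earlier TRPC4 screen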); conditions: HEK293 TRPC6, membrane potential fluorescence, at 10 µM; activation: hits give high values; outcome: activation
[11] = target: Short transient receptor potential channel 6 (Mus musculus) (UniProt Q61143); assay: positive modulators of mouse TRPC6 channel – HEK293 cells, membrane potential dye, duplicate, selectivity assay for TRPC4 potentiator project, confirmation (AID 434952;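 active means compound raising the membrane signal above positive-control mean plus 3 SD in both repeats, and a primary screen hit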); conditions: HEK293 TRPC6, membrane potential dye fluorescence, at 10 µM, maximal acetylcholine added after compound; hits give high values
[12] = target: Short transient receptor potential channel 4 (Mus musculus) (UniProt Q9QUQ5); assay: calcium flux activators in TRPC4/5HT1a cells, counter-screen for TRPC4 activator project, cell-based, second counter screen, HEK293 TRPC4/5HT1a, Fluo-4 (AID 434977;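 active means calcium signal rise above buffer-control mean plus 5 SD in both duplicates, and also a hit in the primary screen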); conditions: Fluo-4 calcium flux, at 10 µM; hits give high values
[13] = serotonin-gated TRPC4 signal block – cell-based, second counter screen, HEK293 TRPC4/5HT1a, Fluo-4, counter-screen for TRPC4 inhibitor project, confirmation (AID 434978;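 active means primary screen active whose calcium signal fell more than 3 SD beyond the full-serotonin control mean in both duplicate plates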;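 on outcome: serotonin given first at submaximal then at maximal dose after compound preincubation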); conditions: Fluo-4 calcium flux, at 10 µM, serotonin added to trigger calcium flux; hits give high values
[14] = system: TRPC4 (mouse), co-expressed with 5HT1a in HEK293; assay: enhancement of serotonin-evoked TRPC4 response – cell-based, second counter screen, HEK293 TRPC4/5HT1a, Fluo-4, counter-screen for TRPC4 potentiator project, confirmation (AID 434979;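 active means signal rise over 3 SD above mean of control wells given weak agonist, in both repeats and first screen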); conditions: Fluo-4 calcium flux, at 10 µM, serotonin added at its EC20 dose; hits give high values
[15] = nonspecific calcium rise without TRPC4 – cell-based, HEK293 mu-opioid receptor line, counter-screen for TRPC4 activator project, confirmation (AID 449723;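 active means hit in primary screen, with calcium signal over 5 SD above buffer well mean in both duplicates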;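 further: counter screen cells carry the mu-opioid receptor alone and lack TRPC4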); conditions: HEK293 mu-opioid cells, Fluo-4 calcium fluorescence, at 10 µM; hits give high values
[16] = nonspecific potentiation of DAMGO calcium response – cell-based, HEK293 mu-opioid receptor line, counter-screen for TRPC4 allosteric potentiator project, confirmation (AID 449724;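 active means calcium signal rise more than 3 SD above the low-dose agonist control mean, in both duplicate plates and the primary screen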); conditions: HEK293 mu-opioid receptor cells, Fluo-4 calcium flux, at 10 µM, compound added before EC20 DAMGO stimulus; hits give high values

Measured: inhibition

Short transient receptor potential channel 6 (Mus musculus), sequence (Q61143 whole entry, looked up): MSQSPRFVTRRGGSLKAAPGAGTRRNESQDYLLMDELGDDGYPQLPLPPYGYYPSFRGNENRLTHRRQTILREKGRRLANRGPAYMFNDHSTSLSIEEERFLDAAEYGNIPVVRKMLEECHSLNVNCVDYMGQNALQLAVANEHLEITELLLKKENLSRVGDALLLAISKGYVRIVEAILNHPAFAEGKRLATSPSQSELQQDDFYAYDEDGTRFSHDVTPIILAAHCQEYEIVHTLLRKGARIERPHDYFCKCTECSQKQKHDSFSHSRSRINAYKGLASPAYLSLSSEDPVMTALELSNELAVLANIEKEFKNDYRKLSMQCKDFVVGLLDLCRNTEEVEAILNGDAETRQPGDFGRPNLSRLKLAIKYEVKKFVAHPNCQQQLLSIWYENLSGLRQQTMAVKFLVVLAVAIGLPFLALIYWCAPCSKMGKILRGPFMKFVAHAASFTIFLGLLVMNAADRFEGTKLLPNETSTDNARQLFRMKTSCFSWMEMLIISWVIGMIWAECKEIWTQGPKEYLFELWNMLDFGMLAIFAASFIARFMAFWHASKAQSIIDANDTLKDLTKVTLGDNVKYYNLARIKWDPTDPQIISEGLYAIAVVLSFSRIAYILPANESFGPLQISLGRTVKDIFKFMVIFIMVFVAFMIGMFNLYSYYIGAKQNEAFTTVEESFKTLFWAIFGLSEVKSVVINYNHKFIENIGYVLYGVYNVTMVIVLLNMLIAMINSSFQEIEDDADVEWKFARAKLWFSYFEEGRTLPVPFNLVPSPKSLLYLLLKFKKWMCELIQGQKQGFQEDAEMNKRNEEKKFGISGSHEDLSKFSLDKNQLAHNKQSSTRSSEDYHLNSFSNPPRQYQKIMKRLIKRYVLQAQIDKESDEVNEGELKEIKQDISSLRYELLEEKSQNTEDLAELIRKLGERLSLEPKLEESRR
Short transient receptor potential channel 4 (Mus musculus), sequence (Q9QUQ5 whole entry, looked up): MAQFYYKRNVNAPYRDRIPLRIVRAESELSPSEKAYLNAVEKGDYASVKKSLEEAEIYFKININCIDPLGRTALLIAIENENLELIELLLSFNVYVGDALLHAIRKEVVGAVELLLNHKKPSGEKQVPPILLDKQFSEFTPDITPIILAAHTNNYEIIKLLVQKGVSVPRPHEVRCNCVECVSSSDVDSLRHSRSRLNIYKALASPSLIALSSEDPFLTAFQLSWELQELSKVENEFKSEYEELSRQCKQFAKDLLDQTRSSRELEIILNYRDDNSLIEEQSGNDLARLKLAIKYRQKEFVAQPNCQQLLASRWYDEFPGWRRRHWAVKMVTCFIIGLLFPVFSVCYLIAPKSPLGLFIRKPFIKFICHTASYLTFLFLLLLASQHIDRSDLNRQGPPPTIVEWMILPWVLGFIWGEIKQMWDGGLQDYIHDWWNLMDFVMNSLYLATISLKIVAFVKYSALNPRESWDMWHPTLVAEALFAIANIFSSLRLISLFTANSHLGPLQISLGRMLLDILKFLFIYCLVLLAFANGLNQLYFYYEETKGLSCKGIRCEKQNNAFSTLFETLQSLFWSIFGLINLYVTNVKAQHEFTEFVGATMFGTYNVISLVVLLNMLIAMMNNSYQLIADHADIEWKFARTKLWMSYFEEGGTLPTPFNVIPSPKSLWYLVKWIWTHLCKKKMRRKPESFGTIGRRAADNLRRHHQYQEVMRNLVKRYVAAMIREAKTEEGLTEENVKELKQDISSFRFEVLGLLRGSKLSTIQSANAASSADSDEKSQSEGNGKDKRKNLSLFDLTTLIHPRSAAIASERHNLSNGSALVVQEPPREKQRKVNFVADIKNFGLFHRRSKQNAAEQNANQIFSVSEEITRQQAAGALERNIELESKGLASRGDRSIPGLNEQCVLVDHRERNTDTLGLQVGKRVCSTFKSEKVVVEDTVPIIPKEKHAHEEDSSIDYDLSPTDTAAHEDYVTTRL

COc1nc(N=C(N)N)nc2ccc(C)cc12
active: [5] 96% | [9] 46.5% | [13] 21.1%
inactive: all other assays above

CC1(c2ccccc2)CC(C)(C)N(C(=O)C2CCCO2)c2ccccc21 (stereo not given)
active: [5] 90% | [13] 38.3%
inactive: all other assays above

CCCCN(Cc1ccccc1)C(=O)C1CCN(Cc2sccc2C)CC1
active: [5] 90% | [6] 46% | [13] 32.5%
inactive: all other assays above

Brc1ccc(N/N=C(/N=Nc2nn[nH]n2)c2ccccc2)cc1
active: [9] 25.5% | [13] 30.4%
inactive: all other assays above

N=c1sccn1CC(=O)Nc1ccccc1Oc1ccccc1
active: [5] 92% | [6] 48% | [9] 48% | [13] 34.6%
inactive: all other assays above

CCC(C)[C@H](Nc1nc(-c2ccccc2)nc2c1oc1ccccc12)C(=O)O (stereo not given in full)
active: [5] 89%
inactive: all other assays above

Cc1cccc(N(Cc2ccccc2)C(=O)CSC(C)C(=O)Nc2cc(C)on2)c1 (stereo not given)
active: [5] 91% | [13] 31.4%
inactive: all other assays above

CC(=O)Oc1ccc(/C=C(\NC(=O)c2ccco2)C(=O)NCc2ccccc2)cc1
active: [5] 82% | [13] 44.5%
inactive: all other assays above

OCC1(Cc2ccc(Cl)cc2)CCN(Cc2ccccc2F)CC1
active: [5] 89% | [6] 38% | [13] 27.9%
inactive: all other assays above

CC(C)(c1ccccc1)c1ccc(OCCCNCCO)cc1
active: [5] 79% | [13] 13.3%
inactive: all other assays above

COc1ccc(C2CC2/C(=N/O)c2ccccc2)cc1 (stereo not given)
active: [5] 94% | [13] 7.57%
inactive: all other assays above

COc1ccc(OC)c(Nc2cc(-c3ccccc3)nc(N)n2)c1
active: [5] 100% | [6] 49% | [9] 55.5% | [13] 37.9%
inactive: all other assays above

Cn1cc(CN2CCCCC2CO)c(-c2ccc(Oc3ccccc3)cc2)n1 (stereo not given)
active: [5] 86% | [6] 41% | [13] 39.6%
inactive: all other assays above

Cc1ccc(C)c2nc3sc(C(=O)O)cc3cc12
active: [5] 83% | [13] 30.9%
inactive: all other assays above

COc1ccc(Cn2nnnc2C(c2cc3cc(C)ccc3[nH]c2=O)N2CCN(C)CC2)cc1 (stereo not given)
active: [5] 83%
inactive: all other assays above

Reference: PubChem BioAssay
